This is a sample that favours compounds with a hit; in the whole collection about 0.67% have one here.
S-ASM inh – blocks human secretory acid sphingomyelinase; Potency, µM (highest dose often 57.5 µM), for inactives: top-dose activity change, negative = inhibition, hits mostly inhibitors; placental ASM, HMU-PC fluorogenic substrate, 60 min; AID 504937; 340,000 tested, 0.006% active; active = well fitted inhibition curve with a large enough effect; inconclusive = small, poorly fitted or top-dose-only effect; inactive = no such curve, though single readings can be large or run the other way
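Human placenta-derived ASM preincubated with compound 10 min at room temperature, then reacted with 9 uM (final) fluorogenic HMU-PC substrate for 60 min at 37 C. Stop solution raises pH to 10; fluorescence read at Ex 386/Em 447 nm.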
Rango release inh – inhibitors of RanGTP-induced Rango-importin beta complex dissociation. O95149+P62826. Biochemical FRET Rango-importin beta, RanGTP-induced dissociation. Potency, µM (highest dose often 46.1 µM), inactives show top-dose activity change, negative = inhibition. 340,000 tested, 0.071% active. AID 540253; also: % of control where 0% means no effect; nearly all actives have a fitted effect of over 45% in size
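Compounds sat 5 min at room temperature with 0.1 uM Rango biosensor plus 0.25 uM importin beta, then FRET pre-read. RanGTP-RCC1 (0.6 uM Ran, 2mM GTP, 0.2 uM RCC1) added for 45 min, and the CFP/YFP post-read measured blocked complex dissociation.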
Rango complex inh – Rango-importin beta binding inhibition; Q14974; AID 540263; Rango CFP/YFP FRET sensor + importin beta, 45 min; Potency, µM (highest dose often 92.2 µM), without a hit: top-dose inhibition of complex formation; 340,000 tested, 0.031% active;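 also: 0% = DMSO wells and 100% = buffer wells lacking importin beta; nearly all actives have a fitted effect of over 15% in size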
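FRET biosensor (snurportin 1 IBB flanked by EYFP and cerulean), 50 nM, with compound 5 min, then 0.125 microM importin beta in PBS, 1 mM DTT, 0.02% Tween-20, 0.1% BSA. CFP/YFP ratio read after 45 min at room temperature; pre-read flags interference.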
gsp antag – gsp mutant antagonism; gsp-mutant cells, cAMP HTRF, 30 min; Potency, µM (titrated, usually from 76.9 µM), for the others: at the top dose activity change, negative = inhibition, usual class: inhibitors; 340,000 tested, 0.4% active; AID 624288; calls by dose curve; cell line not stated here;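 also: intracellular cAMP measured with PDE inhibitor Ro 20-1724 present during compound exposure; % is scaled to controls: 0 for no effect and ±100 for the full control effect; nearly all actives have a fitted effect of over 65% in size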
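HTRF cAMP measurement after 30 min RT detection following 30 min, 37C compound treatment alongside […] (added as 300 uM solution) in G418-selected cells seeded at 2000/well and grown 16–24 h.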
gsp agonist – gsp mutant agonism; gsp mutant cells, cAMP HTRF, 30 min; Potency, µM (top dose mostly 76.9 µM), without a hit: top-dose activation (cAMP increase), actives largely listed as activators; 340,000 tested, 0.13% active; AID 624287; active = well fitted activation curve with a large enough effect; inconclusive = small, poorly fitted or top-dose-only effect, or another doubt; inactive = no such curve, though single readings can be large or run the other way; cell line not stated here;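 also: phosphodiesterase inhibitor Ro 20-1724 added with compounds to block cAMP breakdown; nearly all actives have a fitted effect of over 60% in size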
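Cells stably selected in G418 were plated at 2000/well, grown 16-24 hr, then given compounds in DMSO with the PDE inhibitor […] (300 uM solution added) for 30 min at 37C; cAMP was read by HTRF.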
* marks the source's active call; other numbers are inactive results; u = inconclusive; x = not tested or not shown; [ ] = remark or other dose. Unless noted, calls follow the shape of the full dose curve. Potency is read from the fitted curve at half-maximal effect.

SMILES	S-ASM inh	Rango release inh	Rango complex inh	gsp antag	gsp agonist
COc1ccc(NC(=O)CCOc2cc(C)ccc2C)cc1S(=O)(=O)N1CCCCC1	-7.3%	-0.4%	-1.9%	u	1.8%[15.4 µM]
COc1ccccc1N1CCN(C(=O)CCC(=O)Nc2nnc(CC(C)C)s2)CC1	2.1%	-0.1%	1.3%	-5.8%	21.0%
Cc1cccc(N2C(=O)/C(=C/c3ccc(CN(CCC#N)S(C)(=O)=O)o3)C(=O)NC2=S)c1	14.9%	23.1µM*	u	-22.5%	7.4%
CCCCCC1CC(CC#CCN2CCOCC2)C(=O)O1 (stereo unspecified)	5.3%	-7.3%	0.0%	2.4%	-7.8%
O=C(CNC(=O)c1cccc(Cl)c1)Nc1ccc(Br)cc1C(=O)c1ccccc1	-9.5%	-2.0%	-0.5%	39.8µM*	10.4%
C=CCn1nc(C(=O)N2CCOCC2)cc1-c1sc(NC(=O)c2ccccc2)nc1C	x	x	x	x	22.4µM*
O=C(CNC(=O)c1ccc(Cl)cc1)Nc1ccc(Br)cc1C(=O)c1ccccc1	-16.0%	6.3%	0.9%	u	2.1%[15.4 µM]
Cc1ccc(/C=C2\C(=O)NC(=S)N(c3cccc(F)c3)C2=O)o1	-4.2%	u	u	-6.8%	-10.0%
COCOC1CCC2C3CCC4=CC(=O)CCC4=C3C=CC12C (stereo unspecified)	88.8%	20.6µM*	u	-8.4%	-23.2%
